In all, about 16,000 sequences were measured (“rpm ratio (pull-down/input)”: median about 0.94, highest 2% from about 1.7 on). The sample holds the highest values, similar sequences and a random draw of the others, so the mix is not that of the screen.

In the assay the target is T1, MBP-FoxP1dN (Mus musculus, UniProt P58462 326-579).
T1 sequence: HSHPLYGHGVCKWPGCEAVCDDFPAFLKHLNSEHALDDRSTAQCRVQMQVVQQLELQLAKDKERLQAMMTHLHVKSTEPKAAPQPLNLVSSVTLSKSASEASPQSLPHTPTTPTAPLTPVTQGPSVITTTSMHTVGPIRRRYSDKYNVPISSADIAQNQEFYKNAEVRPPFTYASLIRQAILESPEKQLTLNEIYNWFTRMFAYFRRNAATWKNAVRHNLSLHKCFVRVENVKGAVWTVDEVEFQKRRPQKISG
The assay can be described thus: PD-seq (MBP pull-down with sequencing); 20 mM Tris-HCl pH 7.5, 100 mM NaCl, 1.5 mM MgCl2, 0.4 uM protein, 0.1 uM dsDNA library, 30 min, room temperature, amylose pull-down; high values mean tight binding. The following applies: protein: recombinant; tags: His6-MBP; chain copies: 2; dsDNA, one strand shown. In a few lines: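 Mouse FoxP3 or FoxP1 fragment lacking the N-terminus, His6-MBP-tagged and expressed in E. coli, was incubated at 0.4 µM with 0.1 µM Klenow-filled degenerate double-stranded DNA library for 30 min at room temperature in Tris pH 7.5 buffer with NaCl and MgCl2. Complexes captured on amylose resin were washed three times and their DNA sequenced on Illumina. Binding is reads-per-million enrichment of pull-down over input, replicates pooled.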
On to “GATGATTGTTCTCCCAGCTGATGAATTGTTGTGTTCGAGTAAACAAATTTTCCTAATCTTTCTGTTCAAGCGCCATCTAC”, for which the binding signal is 2.57 RPM ratio (pull-down/input).

In the case of “GATGATTGTTCTCCCAGCTGATGAATTGTGTACCTCGAGTAAACAAATTTTCCTAATCTTTCTGTTCAAGCGCCATCTAC”, the binding signal is 1.6 RPM ratio (pull-down/input). For “GATGATTGTTCTCCCAGCTGATGAATTTGACTATTCGAGTAAACAAATTTTCCTAATCTTTCTGTTCAAGCGCCATCTAC” the value was 0.903 RPM ratio (pull-down/input); for “GATGATTGTTCTCCCAGCTGATGAATTAGTGCAGTCGAGTAAACAAATTTTCCTAATCTTTCTGTTCAAGCGCCATCTAC”, 0.937 RPM ratio (pull-down/input). As for “GATGATTGTTCTCCCAGCTGATGAATTAACATAATCGAGTAAACAAATTTTCCTAATCTTTCTGTTCAAGCGCCATCTAC”, the binding signal is 1.45 RPM ratio (pull-down/input). In the case of “GATGATTGTTCTCCCAGCTGATGAATTCTACACATCGAGTAAACAAATTTTCCTAATCTTTCTGTTCAAGCGCCATCTAC”, the binding signal was 1.06 RPM ratio (pull-down/input). For “GATGATTGTTCTCCCAGCTGATGAATTGGCTATATCGAGTAAACAAATTTTCCTAATCTTTCTGTTCAAGCGCCATCTAC” the value was 0.923 RPM ratio (pull-down/input). On to “GATGATTGTTCTCCCAGCTGATGAATTGTTGTTCTCGAGTAAACAAATTTTCCTAATCTTTCTGTTCAAGCGCCATCTAC”, for which the binding signal was 2.58 RPM ratio (pull-down/input). For “GATGATTGTTCTCCCAGCTGATGAATTATTTACTTCGAGTAAACAAATTTTCCTAATCTTTCTGTTCAAGCGCCATCTAC” the value was 2.15 RPM ratio (pull-down/input); for “GATGATTGTTCTCCCAGCTGATGAATTCTCGTCATCGAGTAAACAAATTTTCCTAATCTTTCTGTTCAAGCGCCATCTAC”, 0.998 RPM ratio (pull-down/input); for “GATGATTGTTCTCCCAGCTGATGAATTTCCAATATCGAGTAAACAAATTTTCCTAATCTTTCTGTTCAAGCGCCATCTAC”, 1.02 RPM ratio (pull-down/input). The same measure for “GATGATTGTTCTCCCAGCTGATGAATTTTTATGTTCGAGTAAACAAATTTTCCTAATCTTTCTGTTCAAGCGCCATCTAC”: 1.37 RPM ratio (pull-down/input); for “GATGATTGTTCTCCCAGCTGATGAATTTTTGTATTCGAGTAAACAAATTTTCCTAATCTTTCTGTTCAAGCGCCATCTAC”: 1.8 RPM ratio (pull-down/input). The same measure for “GATGATTGTTCTCCCAGCTGATGAATTGGTCCCATCGAGTAAACAAATTTTCCTAATCTTTCTGTTCAAGCGCCATCTAC”: 0.976 RPM ratio (pull-down/input). With “GATGATTGTTCTCCCAGCTGATGAATTCCAAGGATCGAGTAAACAAATTTTCCTAATCTTTCTGTTCAAGCGCCATCTAC”, the binding signal was 0.795 RPM ratio (pull-down/input). The same measure for “GATGATTGTTCTCCCAGCTGATGAATTATAGACATCGAGTAAACAAATTTTCCTAATCTTTCTGTTCAAGCGCCATCTAC”: 1.21 RPM ratio (pull-down/input); for “GATGATTGTTCTCCCAGCTGATGAATTGTTTGGATCGAGTAAACAAATTTTCCTAATCTTTCTGTTCAAGCGCCATCTAC”: 1.65 RPM ratio (pull-down/input). The same measure for “GATGATTGTTCTCCCAGCTGATGAATTTTTTGCCTCGAGTAAACAAATTTTCCTAATCTTTCTGTTCAAGCGCCATCTAC”: 0.956 RPM ratio (pull-down/input); for “GATGATTGTTCTCCCAGCTGATGAATTGCATTCATCGAGTAAACAAATTTTCCTAATCTTTCTGTTCAAGCGCCATCTAC”: 1.46 RPM ratio (pull-down/input). Consider “GATGATTGTTCTCCCAGCTGATGAATTGAGTGTATCGAGTAAACAAATTTTCCTAATCTTTCTGTTCAAGCGCCATCTAC”, for which the binding signal was 1.16 RPM ratio (pull-down/input).

“GATGATTGTTCTCCCAGCTGATGAATTGTCGTCGTCGAGTAAACAAATTTTCCTAATCTTTCTGTTCAAGCGCCATCTAC”: the binding signal is 1.05 RPM ratio (pull-down/input). The same measure for “GATGATTGTTCTCCCAGCTGATGAATTATTGATTTCGAGTAAACAAATTTTCCTAATCTTTCTGTTCAAGCGCCATCTAC”: 1.72 RPM ratio (pull-down/input); for “GATGATTGTTCTCCCAGCTGATGAATTATATGAGTCGAGTAAACAAATTTTCCTAATCTTTCTGTTCAAGCGCCATCTAC”: 0.962 RPM ratio (pull-down/input); for “GATGATTGTTCTCCCAGCTGATGAATTGCTATTTTCGAGTAAACAAATTTTCCTAATCTTTCTGTTCAAGCGCCATCTAC”: 2.22 RPM ratio (pull-down/input). With “GATGATTGTTCTCCCAGCTGATGAATTTGTACCATCGAGTAAACAAATTTTCCTAATCTTTCTGTTCAAGCGCCATCTAC”, the binding signal was 1.17 RPM ratio (pull-down/input). For the sequence “GATGATTGTTCTCCCAGCTGATGAATTGTTTACATCGAGTAAACAAATTTTCCTAATCTTTCTGTTCAAGCGCCATCTAC”, the binding signal was 2.91 RPM ratio (pull-down/input). For “GATGATTGTTCTCCCAGCTGATGAATTGTACAAATCGAGTAAACAAATTTTCCTAATCTTTCTGTTCAAGCGCCATCTAC” the value was 1.35 RPM ratio (pull-down/input); for “GATGATTGTTCTCCCAGCTGATGAATTGCTCTTCTCGAGTAAACAAATTTTCCTAATCTTTCTGTTCAAGCGCCATCTAC”, 0.889 RPM ratio (pull-down/input). The same measure for “GATGATTGTTCTCCCAGCTGATGAATTTGACACATCGAGTAAACAAATTTTCCTAATCTTTCTGTTCAAGCGCCATCTAC”: 0.966 RPM ratio (pull-down/input); for “GATGATTGTTCTCCCAGCTGATGAATTGAGCGTGTCGAGTAAACAAATTTTCCTAATCTTTCTGTTCAAGCGCCATCTAC”: 0.844 RPM ratio (pull-down/input); for “GATGATTGTTCTCCCAGCTGATGAATTATGATTCTCGAGTAAACAAATTTTCCTAATCTTTCTGTTCAAGCGCCATCTAC”: 0.982 RPM ratio (pull-down/input). For “GATGATTGTTCTCCCAGCTGATGAATTCAAACAATCGAGTAAACAAATTTTCCTAATCTTTCTGTTCAAGCGCCATCTAC” the value was 1.81 RPM ratio (pull-down/input).

The values are drawn from PMC12820563, “FoxP3 forms a head-to-head dimer in vivo and stabilizes its multimerization on adjacent microsatellites”.
